Rows were chosen to be rich in hits. Some 2.4% of all compounds tested hit in one or more screens of this group.
Cruzain inh noDet: inhibitors of Trypanosoma cruzi cruzain without detergent | P25779 | purified cruzain, Z-FR-AMC fluorescence, no detergent | Potency, µM, without a hit: max response, negative = inhibition, most hits filed as inhibitors | 200,000 tested, 2.3% active | AID 1476;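 further: plate controls were enzyme without inhibitor for no effect and buffer without enzyme for full effect; nearly all actives have a fitted effect of over 40% in size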
Target sequence (P25779 123-467 limits assumed): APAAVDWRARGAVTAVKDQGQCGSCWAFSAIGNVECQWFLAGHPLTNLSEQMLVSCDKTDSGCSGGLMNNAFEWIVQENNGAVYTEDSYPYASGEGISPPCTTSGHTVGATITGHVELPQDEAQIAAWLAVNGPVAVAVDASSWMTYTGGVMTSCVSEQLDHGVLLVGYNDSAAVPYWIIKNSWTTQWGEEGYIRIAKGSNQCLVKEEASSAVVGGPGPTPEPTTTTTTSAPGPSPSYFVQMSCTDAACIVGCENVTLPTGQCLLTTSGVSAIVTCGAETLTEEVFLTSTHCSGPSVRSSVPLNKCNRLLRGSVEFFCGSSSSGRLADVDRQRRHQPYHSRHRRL
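Purified cruzain at 1.5 nM, pre-incubated 15 min with compound at room temperature in 100 mM sodium acetate pH 5.5, 5 mM DTT, 0.00005% Triton X-100. Reaction started with 2 uM Z-FR-AMC; AMC fluorescence increase over 60 s gives rate.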
Cruzain Triton: blocks cruzain activity in presence of Triton detergent; purified cruzain, Z-FR-AMC fluorescence, 0.01% Triton; P25779; Potency, µM, without a hit: max response, negative = inhibition, hits mostly inhibitors; 200,000 tested, 0.43% active; AID 1478;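 further: plate controls were neutral wells for no effect and buffer without enzyme for full effect; nearly all actives have a fitted effect of over 40% in size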
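Read-out: AMC fluorescence (360 nm excitation, 450 nm emission), four reads over 2 min, first-to-third difference used. Conditions: cruzain 1.5 nM, Z-FR-AMC 2 uM, pH 5.5 acetate, 5 mM DTT, 0.01% Triton X-100.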
Numbers without * were called inactive; ? = inconclusive; ! = repeats disagree. The call rests on the fitted dose curve; in most records, active means well fitted curve in the direction sought with a large enough effect; inconclusive means small, poorly fitted or top-dose-only effect, or another doubt; inactive means no such curve, though single readings can be large; an effect the other way counts as inactive or inconclusive. Potency means the concentration at half of the fitted maximal effect.

SMILES	Cruzain inh noDet	Cruzain Triton
CCOc1ccc(N2C(=O)CC(Sc3ncccn3)C2=O)cc1 (stereo not drawn)	-2%	-1%
Cc1cc(C)c2c(c1)/C(=N/NS(=O)(=O)c1ccccc1)CCC2	4%	-7%
CC1=CC(C)(C)Nc2ccc(OC(=O)CN3C(=O)c4ccccc4C3=O)cc21	4%	-6%
Cc1ccc2c(Cl)cc(Cl)c(OCC(=O)Nc3cccc(S(=O)(=O)N(C)C)c3)c2n1	13µM*	-2%
CCCCSc1nnc2c(n1)OC(c1ccc(Br)s1)Nc1ccccc1-2 (stereo not drawn)	1%	-5%
O=C(O)[C@@H](O)[C@@H](O)[C@@H](O)[C@@H](O)c1nc2ccccc2s1	-1%	-4%
COC(=O)NC(=S)Nc1ccc(Oc2ccc(Cl)cc2)c(Cl)c1	-7%	-7%
NNc1nc(Nc2ccccc2)nc(N2CCCCC2)n1	13µM*	-11%
COC(=O)[C@@H]1C[C@H]1[C@@H](NC(=O)c1cnccn1)c1ccccc1	-4%	1%
Cc1cc(=O)c2c(O)cc(O)c(C)c2o1	-9%	-5%
Cc1csc(NC(=O)CSc2nsc(SCC(=O)Nc3nc(C)cs3)c2C#N)n1	?	-6%
CCC(=O)Nc1nonc1-c1nc2ccccc2n1Cc1ccccc1	1%	-9%
O=C(c1ccc2c(c1)N(Cc1cccc(Cl)c1)C(=O)c1ccccc1S2(=O)=O)N1CCc2ccccc21	20µM*	-3%
Nc1cc(Cl)c(N)c(Cl)c1	-2%	3%
COc1ccccc1C(=O)Nc1cc2cc(Br)ccc2oc1=O	16µM*	-2%
CC(C)=CCNc1ncnc2c1c(C#N)cn2[C@H]1O[C@@H](CO)[C@@H](O)[C@@H]1O	1%	4%
Cc1csc(NC(=O)c2cc([N+](=O)[O-])cc([N+](=O)[O-])c2)n1	-15%	-7%
COP(=O)(OC)c1nc(-c2cccc3ccccc23)oc1N1CCOCC1	15%	-17%
Cc1c(Cl)cccc1-n1c(SCC(=O)NCc2ccccc2)nc2n[nH]c(C)c2c1=N	7%	-1%
CCc1nnc(NS(=O)(=O)c2ccc(NC(=S)Nc3ccc(F)cc3)cc2)s1	12%	-4%
Cc1ccc(CNC(=O)Cc2csc3ccccc23)cc1	-4%	-5%
Cc1ccc(-c2nc3sc(CCNS(=O)(=O)c4cc(F)ccc4F)c(C)n3n2)cc1	0%	-8%
CCCCCC(=O)Nc1nc(C)c(-c2csc(Nc3ccccc3OC)n2)s1	13µM*	-2%
COc1ccc(-c2cc(C#N)nc(Oc3ccc(Cl)cc3)n2)cc1	25µM*	28µM*
CCc1ccc(NC(=O)c2ccc3c(c2)c(C)c(C)n3Cc2ccccc2)cc1	13µM*	2%
SMILES	Cruzain inh noDet	Cruzain Triton
COc1ccccc1-c1nnc(Nc2nc3c(OC)cccc3s2)o1	32µM*	?
Cc1ccc(S(=O)(=O)NC(CC(N)=O)C(=O)O)cc1 (stereo not drawn)	1%	4%
CN1CCN(S(=O)(=O)c2cccc(C(=O)Nc3nc(-c4ccccc4)cs3)c2)CC1	-6%	-11%
CCCCNc1oc(-c2ccc(OC)cc2)nc1S(=O)(=O)c1ccccc1	?	28µM*
COc1ccc(-c2oc3ncn4nc(Cc5ccccc5)nc4c3c2-c2ccc(OC)cc2)cc1	10µM*	-10%
COc1ccc(S(=O)(=O)N2CCN(c3c(C)cccc3C)CC2)cc1OC	4%	-10%
COc1cccc(-n2c(SCc3ccccc3C)nc3c([nH]c4ccccc43)c2=O)c1	4µM*	0%
Cc1cc(O)c2c(C)c(CC(=O)N3CCCCC3)c(=O)oc2c1	5%	-2%
COc1ccc(NC(=O)c2ccc(CN(c3cc(Cl)ccc3C)S(=O)(=O)c3ccccc3)cc2)cc1OC	?	1%
COCCCNC(=O)Cn1c(=O)nc(-c2ccccc2)c2ccccc21	-6%	0%
CCN(C(=O)CSc1nc2ccccc2n1Cc1ccc(C(=O)OC)cc1)c1ccccc1	21%	-4%
CCOC(=O)C(Cc1c[nH]c2ccccc12)NC(=O)COc1ccc(Cl)cc1 (stereo not drawn)	11%	-8%
C=CCCC(=O)Nc1nc(C)c(-c2csc(Nc3cc(Cl)ccc3OC)n2)s1	16µM*	-4%
O=C(CNC(=O)c1ccc(Cl)cc1)OCC(=O)c1ccc2c(c1)OCCO2	10µM*	8.9µM*
C=Cc1c(C)/c2[n-]/c1=C\c1[n-]c(c(CC)c1C)/C=c1\[n-]c3c(c1C)C(=O)C(C(=O)[O-])C=3c1[n-]c(c(C)c1CCC(=O)[O-])\C=2.[Cu].[Na+].[Na+] (stereo not drawn)	14%	?
Nc1c(-c2nc(-c3ccc4c(c3)OCO4)cs2)c2ccccn2c1C(=O)c1ccccc1	4µM*	-3%
O=[N+]([O-])c1ccccc1-c1ccc(/C=N/n2cnnc2)o1	-15%	-3%
CCCCn1c(CCNC(=O)c2ccc(F)cc2)nc2ccccc21	9%	7.1µM*
O=S(=O)(c1ccccc1)N1CCC2(CCN(Cc3ccccc3)CC2)CC1	1%	3%
Cc1cccc2cc(C#N)c(SCC(=O)N3CCC(C)CC3)nc12	-13%	-11%
Cc1cc(-c2ccc(N=Nc3ccc4c(S(=O)(=O)O)cc(S(=O)(=O)O)c(N)c4c3O)c(C)c2)ccc1N=Nc1ccc2c(S(=O)(=O)O)cc(S(=O)(=O)O)c(N)c2c1O	?	28µM*
Cc1ccc(NC(=O)c2nc(S(C)(=O)=O)ncc2N(Cc2ccco2)Cc2ccccc2F)c(C)c1	1%	-3%
CCOc1ccc(/C(C)=N/N2C(=O)C(CC(=O)Nc3ccc(OC)cc3[N+](=O)[O-])SC2=Nc2cccc(C)c2C)cc1 (stereo not drawn)	10µM*	-1%
CC(=O)NC(Cc1c[nH]c2ccccc12)C(=O)OCC(=O)Nc1cc(C)on1 (stereo not drawn)	-1%	-2%
CC1=NN(c2nc(-c3ccccc3)cs2)C(=O)C1	-18%	-10%
SMILES	Cruzain inh noDet	Cruzain Triton
O=c1ccccn1Cc1c(F)cccc1Cl	-1%	1%
Cc1cc(Cl)nc(NC(=O)CSc2ccc(Cl)cc2)n1	-1%	-6%
Cc1ccc(Cn2cc(/C=C(/C#N)C(=O)Nc3cccc(Cl)c3)c3ccccc32)cc1	7.9µM*	-3%
COc1ccc(-c2nn(-c3ccccc3)cc2/C=N/NS(=O)(=O)c2ccccc2)cc1	?	-1%
Cc1sc(NC(=O)Cc2ccc3c(c2)OCO3)nc1-c1ccc2c(c1)CCN2C(=O)c1ccccc1F	7.9µM*	-1%
Oc1c(I)cc(Cl)c2cccnc12	13µM*!	2%
COc1ccc(OC)c(NC(=S)N(CCc2c(C)[nH]c3ccccc23)Cc2cccs2)c1	?	1%
Cn1c(SCc2ccc(C(F)(F)F)cc2)nc2c([nH]c3ccccc32)c1=O	-11%	1%
COc1ccc(/C=N/Nc2ccc([N+](=O)[O-])cc2S(=O)(=O)N2CCN(C)CC2)cc1	2%	-4%
COC(=O)c1sc2cccc(F)c2c1S(=O)(=O)N1CCN(c2ccc(C)cc2C)CC1	?	-6%
COc1ccc(C(=O)Oc2cc(/C=N/NC(N)=S)ccc2OC)cc1	?	-8%
O=C(O)[C@H](CCc1ccccc1)N1C(=O)c2ccccc2C1=O	3%	3%
CCC/C=C(\CCC)C(NS(=O)(=O)c1ccccc1)c1ccc(C(F)(F)F)cc1 (stereo not drawn)	-20%	-3%
O=C(N/N=C/c1cn(CCOc2ccccc2)c2ccccc12)c1ccncc1	?	-10%
COc1cc2c(cc1NC(=O)CSc1nc3cc(Cl)ccc3s1)oc1ccccc12	7.9µM*	-3%

High-throughput results from PubChem.
